From PubChem BioAssay AID1159580 (chemical genetic matrix, 2015)
Where “and” joins values, the source holds several entries; their conditions need not be identical. Identical values can stand only once. The campaign covered roughly 5,500 compounds. About 2,000 (36%) were called active. Not shown: some 18% with an inconclusive outcome. Cut-off read from the data, not from the text of the source: active = normalized growth mostly below about 0.91 (no sharp cut-off); inconclusive = no clear call, values can overlap the other calls; inactive = mostly above about 0.92. The list shows a part of the results.

Assay: chemical genetic growth profiling, strain panel (AID 1159580);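 note: tested at 20 µM; growth read once vehicle control cultures reached saturation at 30 °C; 1 = growth at the plate median or of vehicle wells; lower values mean less growth of the strain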
Conditions: S. cerevisiae deletion strains, growth OD

Measured: normalized growth

O=C1c2c(O)cccc2Cc2cccc(O)c21
inactive: locus YAL013W, strain DEP1, hits give low values 1.04 | locus YAL021C, strain ccr4, hits give low values 0.958 | locus YAL026C, strain drs2, hits give low values 0.988 | locus YAL030W, strain snc1, hits give low values 0.986 | locus YBL061C, strain skt5, hits give low values 1 | locus YBR009C, strain hhf1, hits give low values 0.997 | locus YBR021W, strain FUR4, hits give low values 1 | locus YBR023C, strain chs3, hits give low values 0.988 | locus YBR171W, strain sec66, hits give low values 0.975 | locus YBR229C, strain ROT2, hits give low values 0.998 | locus YBR231C, strain swc5, hits give low values 0.981 | locus YBR279W, strain paf1, hits give low values 0.966 | locus YCL011C, strain gbp2, hits give low values 0.973 | locus YCL016C, strain dcc1, hits give low values 1.03 | locus YCL029C, strain bik1, hits give low values 0.992 | locus YCL061C, strain MRC1, hits give low values 0.978 | locus YCL069W, strain vba3, hits give low values 1.01 | locus YCR088W, strain abp1, hits give low values 1.01 | locus YDL005C, strain med2, hits give low values 0.978 | locus YDL035C, strain GPR1, hits give low values 1.02 | locus YDL040C, strain nat1, hits give low values 0.999 | locus YDL074C, strain BRE1, hits give low values 1.04 | locus YDL101C, strain DUN1, hits give low values 1.01 | locus YDL134C, strain PPH21, hits give low values 1.02 | locus YDL185W, strain tfp1, hits give low values 0.999 | locus YDL192W, strain arf1, hits give low values 0.994 | locus YDR001C, strain nth1, hits give low values 0.988 | locus YDR069C, strain doa4, hits give low values 0.946 | locus YDR101C, strain arx1, hits give low values 0.99 | locus YDR137W, strain rgp1, hits give low values 0.848 | locus YDR159W, strain sac3, hits give low values 0.982 | locus YDR162C, strain NBP2, hits give low values 1.03 | locus YDR195W, strain ref2 1.11 | locus YDR297W, strain sur2, hits give low values 1.01 | locus YDR318W, strain mcm21, hits give low values 0.994 | locus YDR334W, strain swr1, hits give low values 0.936 | locus YDR335W, strain msn5, hits give low values 0.999 | locus YDR388W, hits give low values 0.992 | locus YDR392W, strain spt3, hits give low values 0.986 | locus YDR502C, strain sam2, hits give low values 1.01 | locus YEL003W, strain gim4, hits give low values 1.03 | locus YEL037C, strain rad23, hits give low values 1 | locus YEL061C, strain CIN8 (second series), hits give low values 0.986 | locus YEL061C, strain CIN8, hits give low values 1 | locus YER015W, strain faa2, hits give low values 1.01 | locus YER016W, strain bim1, hits give low values 1.01 | locus YER110C, hits give low values 0.997 | locus YER111C, strain swi4, hits give low values 1.01 | locus YER155C, strain BEM2 (second series), hits give low values 0.957 | locus YER155C, strain BEM2, hits give low values 0.997 | locus YER167W, strain BCK2, hits give low values 1 | locus YFR010W, strain ubp6, hits give low values 0.957 | locus YGL078C, strain dbp3, hits give low values 0.992 | locus YGL086W, strain mad1, hits give low values 1 | locus YGL167C, strain pmr1, hits give low values 0.962 | locus YGL173C, strain kem1, hits give low values 0.996 | locus YGL227W, strain vid30, hits give low values 0.976 | locus YGL240W, strain doc1, hits give low values 0.985 | locus YGL248W, strain PDE1, hits give low values 1.02 | locus YGL253W, strain hxk2, hits give low values 0.963 | locus YGR078C, strain PAC10, hits give low values 1.03 | locus YGR135W, strain pre9, hits give low values 0.999 | locus YGR252W, strain gcn5, hits give low values 1.02 | locus YHR013C, strain ard1, hits give low values 1 | locus YHR027C, strain rpn1, hits give low values 0.976 | locus YHR030C, strain SLT2, hits give low values 1.01 and 1.06 | locus YHR079C, strain IRE1 (second series), hits give low values 0.994 | locus YHR079C, strain IRE1, hits give low values 1.08 | locus YHR094C, strain hxt1, hits give low values 0.993 | locus YHR129C, strain ARP1, hits give low values 1.01 | locus YHR142W, strain chs7, hits give low values 1.02 | locus YHR200W, strain rpn10, hits give low values 1 | locus YIL066C, strain RNR3, hits give low values 1.02 | locus YIL073C, strain SPO22, hits give low values 1.03 | locus YIL125W, strain kgd1, hits give low values 1 | locus YIR030C, strain dcg1, hits give low values 0.992 | locus YJL092W, strain hpr5, hits give low values 1.01 | locus YJL095W, strain BCK1 (second series), hits give low values 0.967 | locus YJL095W, strain BCK1, hits give low values 1.05 and 1.06 | locus YJL115W, strain asf1, hits give low values 0.982 | locus YJL129C, strain trk1, hits give low values 1.05 | locus YJL134W, strain LCB3, hits give low values 1.01 | locus YJL154C, strain vps35, hits give low values 0.988 | locus YJL164C, strain tpk1, hits give low values 1.02 | locus YJL166W, strain qcr8, hits give low values 0.984 | locus YJL168C, strain set2, hits give low values 0.99 | locus YJL187C, strain SWE1 (second series), hits give low values 1.02 | locus YJL187C, strain SWE1, hits give low values 1 | locus YJR043C, strain POL32, hits give low values 1.06 | locus YJR066W, strain TOR1, hits give low values 0.994 | locus YJR075W, strain HOC1, hits give low values 1.03 | locus YKL009W, strain mrt4, hits give low values 1.01 | locus YKL068W, hits give low values 0.99 | locus YKL085W, strain MDH1 (second series), hits give low values 0.994 | locus YKL085W, strain MDH1, hits give low values 0.994 | locus YKL160W, strain elf1, hits give low values 1 | locus YKR001C, strain vps1, hits give low values 1.01 | locus YKR026C, strain gcn3, hits give low values 0.991 | locus YKR091W, strain srl3, hits give low values 0.985 | locus YLL001W, strain dnm1, hits give low values 1 | locus YLL026W, hits give low values 1 | locus YLL041C, strain sdh2, hits give low values 0.997 | locus YLR027C, strain aat2, hits give low values 1.03 | locus YLR039C, strain RIC1, hits give low values 1.24 | locus YLR058C, strain SHM2, hits give low values 1.01 | locus YLR102C, strain apc9, hits give low values 0.995 | locus YLR113W, strain HOG1, hits give low values 1.13 | locus YLR221C, strain rsa3, hits give low values 0.985 | locus YLR258W, strain gsy2, hits give low values 0.976 | locus YLR262C, strain YPT6 (second series), hits give low values 0.862 | locus YLR262C, strain YPT6, hits give low values 1.28 | locus YLR268W, strain sec22, hits give low values 1.02 | locus YLR320W, strain mms22, hits give low values 0.996 | locus YLR330W, strain CHS5, hits give low values 1 | locus YLR342W, strain FKS1 (second series), hits give low values 1.01 | locus YLR342W, strain FKS1, hits give low values 0.996 | locus YLR357W, strain rsc2, hits give low values 0.921 | locus YLR370C, strain arc18, hits give low values 0.985 | locus YLR371W, strain rom2, hits give low values 1 | locus YLR384C, strain iki3, hits give low values 0.974 | locus YLR418C, strain cdc73, hits give low values 1.11 | locus YML016C, strain PPZ1, hits give low values 1 | locus YML032C, strain rad52, hits give low values 0.996 | locus YML120C, strain ndi1, hits give low values 1.02 | locus YML124C, strain tub3, hits give low values 0.988 | locus YMR058W, strain fet3, hits give low values 0.999 | locus YMR078C, strain ctf18, hits give low values 0.999 | locus YMR125W, strain sto1, hits give low values 0.988 | locus YMR129W, hits give low values 0.995 | locus YMR205C, strain PFK2, hits give low values 1.03 | locus YMR223W, strain ubp8, hits give low values 1 | locus YMR231W, strain pep5, hits give low values 0.976 | locus YMR263W, strain SAP30, hits give low values 1.02 | locus YMR307W, strain GAS1, hits give low values 0.997 | locus YNL067W, strain RPL9B, hits give low values 1.04 | locus YNL071W, strain lat1, hits give low values 1.02 | locus YNL183C, strain NPR1, hits give low values 1 | locus YNL209W, strain ssb2, hits give low values 1 | locus YNL233W, strain BNI4, hits give low values 1.05 | locus YNL248C, strain rpa49, hits give low values 0.906 | locus YNL250W, strain rad50, hits give low values 0.99 | locus YNL271C, strain bni1, hits give low values 0.989 | locus YNL298W, strain CLA4, hits give low values 0.985 | locus YNL307C, strain MCK1, hits give low values 1.01 | locus YNL322C, strain KRE1 (second series), hits give low values 0.988 | locus YNL322C, strain KRE1, hits give low values 1 | locus YNR049C, strain mso1, hits give low values 1.01 | locus YNR052C, strain pop2, hits give low values 0.993 | locus YOL012C, strain htz1 0.791 | locus YOL147C, strain pex11, hits give low values 0.997 | locus YOR001W, strain rrp6, hits give low values 0.979 | locus YOR061W, strain CKA2, hits give low values 1.01 | locus YOR069W, strain VPS5, hits give low values 1.01 | locus YOR070C, strain gyp1, hits give low values 1.03 | locus YOR080W, strain dia2, hits give low values 1 | locus YOR083W, strain WHI5, hits give low values 0.954 | locus YOR106W, strain vam3, hits give low values 0.898 | locus YOR136W, strain idh2, hits give low values 0.993 | locus YOR144C, strain elg1, hits give low values 0.996 | locus YOR184W, strain ser1, hits give low values 1.02 | locus YOR231W, strain MKK1, hits give low values 1.07 | locus YOR265W, strain rbl2, hits give low values 0.996 | locus YOR290C, strain snf2, hits give low values 1.02 | locus YOR316C, strain cot1, hits give low values 0.997 | locus YPL078C, strain atp4, hits give low values 1.01 | locus YPL106C, strain sse1, hits give low values 0.919 | locus YPL240C, strain hsp82, hits give low values 0.991 | locus YPL256C, strain CLN2, hits give low values 1.17 | locus YPR119W, strain clb2, hits give low values 0.988 | locus YPR141C, strain kar3, hits give low values 0.993 | locus YPR163C, strain tif3, hits give low values 0.997 | locus YPR167C, strain met16, hits give low values 1 | strain wtn01, hits give low values 0.999
active: locus YOR270C, strain vph1, hits give low values 0.755 | locus YPL051W, strain arl3, hits give low values 0.914
